Measurements as given in PubChem BioAssay (NCI).
This is part of a sample that, as a whole, favours compounds with a hit. Of some 79,000 tested, about 15% had one in any assay. Activity calls are given as the source filed them. Cut-off read from the data, not from the text of the source: active = growth inhibition above about 70%; inactive = the rest.

Assays:
[1] = NCI Yeast Anticancer Drug Screen. Data for the rad50 strain (AID 155);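 note: 0% = growth of vehicle-only cultures of the same strain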; conditions: S. cerevisiae rad50 strain growth inhibition, active compounds read high
How it was run: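 Yeast carrying a defined DNA repair defect were exposed to test compounds, and growth was compared with vehicle-treated controls to give percent inhibition.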

[2] = NCI Yeast Anticancer Drug Screen. Data for the mec2-1 strain (AID 157); conditions: S. cerevisiae mec2-1 strain, active compounds read high
How it was run: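 Compounds were applied to mec2-1 yeast cells. Their growth was then compared with that of vehicle-treated cultures to give growth inhibition.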

[3] = NCI Yeast Anticancer Drug Screen. Data for the sgs1 mgt1 strain (AID 161);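 note: 0% = growth of cultures given vehicle only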; conditions: S. cerevisiae sgs1 mgt1 strain, active compounds read high
How it was run: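 Yeast cells carrying a defined DNA-repair defect were exposed to test compounds. Growth inhibition was measured relative to vehicle-treated controls.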

[4] = NCI Yeast Anticancer Drug Screen. Data for the cln2 rad14 strain (AID 165);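 note: 0% = growth equal to vehicle treated cultures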; conditions: S. cerevisiae cln2 rad14 strain, active compounds read high
How it was run: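 Strain: cln2 rad14 yeast, altered in cell cycle control and DNA damage repair. Read-out: growth inhibition vs vehicle.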

[5] = NCI Yeast Anticancer Drug Screen. Data for the bub3 strain (AID 167); conditions: S. cerevisiae bub3 mutant strain, active compounds read high
How it was run: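 Compounds were applied to a genetically altered yeast strain carrying a cell-cycle control defect. Growth inhibition was scored against vehicle-treated controls.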

[6] = NCI Yeast Anticancer Drug Screen. Data for the mlh1 rad18 strain (AID 175); conditions: S. cerevisiae mlh1 rad18 strain growth inhibition, active compounds read high
How it was run: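 A repair-deficient yeast strain is exposed to test compound, and growth is scored relative to vehicle-treated controls.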

[7] = at 5.0 µM (retest, dose inferred, filed as 0.5)
[8] = at 50.0 µM (retest, dose inferred, filed as 5.0)

Measured: growth inhibition

O=C1C(=Cc2ccccc2O)N=C(c2ccccc2)N1n1c(-c2ccccc2)nc2ccccc2c1=O
inactive: [1]; [7] 5% | [1]; [8] 31% | [1]; at 50.0 µM 58% | [2]; [7] -3% | [2]; [8] 22% | [2]; at 50.0 µM 49.2% | [3]; [7] 0% | [3]; [8] 24% | [4]; [7] 8% | [4]; [8] 33% | [4]; at 50.0 µM 50.3% | [5]; [7] -13% | [5]; [8] 45% | [6]; [7] 11% | [6]; [8] 39%
active: [3]; at 50.0 µM 75.7% | [5]; at 50.0 µM 80.2% | [6]; at 50.0 µM 73.3%

CN(CCC(=O)/C(=C\c1ccc(Cl)cc1)c1ccccc1)Cc1ccccc1
active: [1]; [7] 98% | [1]; [8] 98% | [2]; [7] 100% | [2]; [8] 99% | [2]; at 50.0 µM 99% | [3]; [7] 99% | [3]; [8] 99% | [3]; at 50.0 µM 98.2% | [4]; [7] 98% | [4]; [8] 98% | [4]; at 50.0 µM 98.5% | [5]; [7] 97% | [5]; [8] 99% | [5]; at 50.0 µM 97.6% | [6]; [7] 99% | [6]; [8] 99% | [6]; at 50.0 µM 98.5%
inactive: [1]; at 50.0 µM 62.9%

CC(O)c1cc(-c2ccc(Cl)cc2)nc2ccccc12 (stereo not given)
active: [1]; [8] 97% | [1]; at 50.0 µM 97.8% | [2]; [8] 98% | [2]; at 50.0 µM 97.2% | [3]; [8] 98% | [3]; at 50.0 µM 98% | [4]; [8] 98% | [4]; at 50.0 µM 97.2% | [5]; [8] 98% | [5]; at 50.0 µM 97.8% | [6]; [8] 97% | [6]; at 50.0 µM 96.5%
inactive: [1]; [7] 12% | [2]; [7] 4% | [3]; [7] 6% | [4]; [7] 14% | [5]; [7] 1% | [6]; [7] -1%

CCCCCCCCCCCCCCCCN1CCSCC1
inactive: [1]; [7] 39% | [2]; [7] 45% | [3]; [7] 65% | [4]; [7] 23% | [5]; [7] 36% | [6]; [7] 69%
active: [1]; [8] 98% | [1]; at 50.0 µM 98.3% | [2]; [8] 99% | [2]; at 50.0 µM 99% | [3]; [8] 99% | [3]; at 50.0 µM 98.9% | [4]; [8] 99% | [4]; at 50.0 µM 98.7% | [5]; [8] 99% | [5]; at 50.0 µM 99% | [6]; [8] 99% | [6]; at 50.0 µM 98.7%

O=C(CCC1OCCO1)Nc1cc(NCc2ccccc2)ccc1OCc1ccccc1
active: [1]; at 50.0 µM 71.2% | [3]; [8] 73% | [3]; at 50.0 µM 89.4% | [6]; at 50.0 µM 70.2%
inactive: [1]; [7] 1% | [1]; [8] 48% | [2]; [7] 2% | [2]; [8] 69% | [2]; at 50.0 µM 57% | [3]; [7] -173% | [4]; [7] 0% | [4]; [8] 16% | [4]; at 50.0 µM 43.7% | [5]; [7] 0% | [5]; [8] 39% | [5]; at 50.0 µM 65% | [6]; [7] 16% | [6]; [8] 68%

Cc1ccc2c(c1)C(O)(c1ccccc1)CCS2 (stereo not given)
active: [1]; [7] 87% | [1]; [8] 95% | [1]; at 50.0 µM 90.2% | [2]; [8] 97% | [2]; at 50.0 µM 77.2% | [3]; [7] 86% | [3]; [8] 97% | [3]; at 50.0 µM 91.8% | [4]; [8] 96% | [4]; at 50.0 µM 71.2% | [5]; [8] 96% | [5]; at 50.0 µM 86.8% | [6]; [8] 94% | [6]; at 50.0 µM 94.3%
inactive: [2]; [7] 58% | [4]; [7] 16% | [5]; [7] 46% | [6]; [7] 66%

O=C(N/C(=C\c1nc2ccccc2s1)c1ccccc1O)c1ccccc1
active: [5]; [8] 75%
inactive: [1]; [7] -10% | [1]; [8] 68% | [1]; at 50.0 µM 29.8% | [2]; [7] 7% | [2]; [8] 30% | [2]; at 50.0 µM 12.3% | [3]; [7] -16% | [3]; [8] 31% | [3]; at 50.0 µM 38.5% | [4]; [7] 2% | [4]; [8] 41% | [4]; at 50.0 µM 17.2% | [5]; [7] -5% | [5]; at 50.0 µM 32.4% | [6]; [7] 19% | [6]; [8] 37% | [6]; at 50.0 µM 32%

CCOC(=O)Sc1nc2ccccc2[nH]1
inactive: [1]; [7] 4% | [1]; [8] 6% | [1]; at 50.0 µM 53.2% | [2]; [7] 2% | [2]; [8] 3% | [2]; at 50.0 µM 25.2% | [3]; [7] 4% | [3]; [8] 0% | [3]; at 50.0 µM 62.1% | [4]; [7] 3% | [4]; [8] 1% | [4]; at 50.0 µM 13.7% | [5]; [7] 2% | [5]; [8] 2% | [5]; at 50.0 µM 7.45% | [6]; [7] 0% | [6]; [8] 7% | [6]; at 50.0 µM 29.4%

Cc1nn(CCO)c(=O)c(C#N)c1C
active: [5]; [8] 77%
inactive: [1]; [7] 1% | [1]; [8] 17% | [1]; at 50.0 µM 66.2% | [2]; [7] 5% | [2]; [8] 16% | [2]; at 50.0 µM 49% | [3]; [7] 2% | [3]; [8] 14% | [3]; at 50.0 µM 61.7% | [4]; [7] -1% | [4]; [8] -5% | [4]; at 50.0 µM 11.7% | [5]; [7] 19% | [5]; at 50.0 µM 34.1% | [6]; [7] 5% | [6]; [8] 30% | [6]; at 50.0 µM 50.5%

COc1ccccc1NC(=O)C1=C(C)NC(C)=C(C(=O)Nc2ccccc2OC)C1c1ccc(OC)c(OC)c1
inactive: [1]; [7] 9% | [1]; [8] 50% | [1]; at 50.0 µM 55.9% | [2]; [7] -3% | [2]; [8] 43% | [2]; at 50.0 µM 26.6% | [3]; [7] 9% | [3]; [8] 48% | [3]; at 50.0 µM 49.9% | [4]; [7] -4% | [4]; [8] 31% | [4]; at 50.0 µM -38.9% | [5]; [7] -1% | [5]; [8] 51% | [5]; at 50.0 µM -3.55% | [6]; [7] 2% | [6]; [8] 38% | [6]; at 50.0 µM 23.9%
